# HEK293 cAMP cs: counter-screen for TSHR agonists: cAMP increase in parental HEK293; parental HEK293 CNG cAMP sensor, membrane potential fluorescence; AID 938; 73,000 compounds, 2.5% hits; Potency, µM (doses to about 57.1 µM), most hits filed as activators; also: nearly all actives have a fitted effect of over 55% in size
#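 Parental HEK 293 cells stably expressing a cAMP-gated CNG channel were loaded with membrane potential dye containing 100 uM RO 20-1724 for 60 min. Compound added for 30 min; depolarization read as fluorescence intensity at 590 nm.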
# BRCT inh red: disrupts BRCA1 BRCT binding to phosphoprotein, red fluorophore readout | P38398 | BRCT-phosphopeptide binding, red fluorescence polarization | Potency, µM (highest dose often 76.9 µM), actives largely listed as inhibitors | 75,000 compounds, 0.03% hits
#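 Fluorescence polarization: 100 nM His-tagged BRCA1 BRCT with 100 nM TAMRA-labelled phospho-BACH1 decapeptide, phosphate buffer pH 7.3 with 150 mM NaCl, DTT, 0.01% Tween 20; 12 min RT. Binding inhibition seen as FP decrease.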
# TSHR agonist: activates the human thyroid stimulating hormone receptor; Potency, µM (series often up to 57.1 µM), usual class: activators; 73,000 compounds, 0.48% hits; HEK293-CNG-TSHR cells (CNG channel as cAMP sensor), membrane potential dye, cAMP; active = well fitted activation curve with a large enough effect in the main read-out, with a control signal flat, not every such curve was filed as active; inconclusive = small, poorly fitted or top-dose-only effect, or a change in a side signal; inactive = no such curve, though single readings can be large or run the other way; reference of the percent scale not stated here;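 also: the control signal comes from parental cells without the receptor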
# Target sequence (P16473 whole entry, looked up): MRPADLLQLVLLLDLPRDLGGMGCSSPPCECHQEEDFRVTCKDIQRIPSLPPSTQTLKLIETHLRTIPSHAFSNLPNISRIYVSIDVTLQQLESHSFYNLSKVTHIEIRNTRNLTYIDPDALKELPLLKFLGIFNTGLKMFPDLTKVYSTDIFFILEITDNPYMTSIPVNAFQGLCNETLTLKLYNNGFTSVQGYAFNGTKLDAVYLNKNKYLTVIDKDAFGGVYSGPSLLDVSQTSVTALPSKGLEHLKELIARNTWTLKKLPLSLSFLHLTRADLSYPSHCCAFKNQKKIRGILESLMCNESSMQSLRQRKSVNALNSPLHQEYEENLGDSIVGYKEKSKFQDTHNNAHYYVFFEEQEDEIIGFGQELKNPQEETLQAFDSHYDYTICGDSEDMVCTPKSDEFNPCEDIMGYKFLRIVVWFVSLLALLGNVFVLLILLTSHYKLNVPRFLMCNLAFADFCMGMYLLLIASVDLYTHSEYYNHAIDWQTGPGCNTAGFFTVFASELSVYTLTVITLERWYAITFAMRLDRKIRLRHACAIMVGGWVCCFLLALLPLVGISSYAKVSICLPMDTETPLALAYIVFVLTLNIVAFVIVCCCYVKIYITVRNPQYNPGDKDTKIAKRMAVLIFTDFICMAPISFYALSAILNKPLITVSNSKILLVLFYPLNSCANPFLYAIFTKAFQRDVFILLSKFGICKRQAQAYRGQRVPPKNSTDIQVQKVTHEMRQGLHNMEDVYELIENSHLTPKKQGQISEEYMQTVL
#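 HEK 293 cells stably expressing TSHR and a modified CNG channel, with CNG-only parental cells as counterscreen, were preloaded 60 min at room temperature with membrane potential dye containing 100 uM RO 20-1724. Compound exposure was 30 min, and depolarization was read as fluorescence at 590 nm.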
# TsaE inh: YjeE (TsaE) inhibition, E. coli. P0AF67. purified YjeE enzyme, qHTS inhibition assay. Potency, µM. 71,000 compounds, 0.05% hits. AID 605
#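 Fluorescence polarization of a BODIPY Texas Red–ADP probe (2 uM) bound to purified YjeE (10 uM) was read after 15 min room-temperature incubation with compounds. Loss of polarization marks inhibitors; ADP serves as titrated control.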
# Hsp90 Hop PPI: changes Hsp90-Hop TPR2A binding signal, up or down. AlphaScreen TPR2A-His6 binding biotin-Hsp90 C-terminal peptide. Potency, µM (doses to about 57 µM). 71,000 compounds, 0.44% hits. AID 595; active = well fitted curve in either direction with a large enough effect; inconclusive = small, poorly fitted or top-dose-only effect, or another doubt
# BRCT inh green: BRCA1 BRCT-phosphoprotein interaction inhibition; 75,000 compounds, 0.05% hits; P38398; Potency, µM (top dose mostly 76.9 µM), most hits filed as inhibitors; BRCA1 BRCT-phosphopeptide binding, green fluorescence polarization
#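 Fluorescence polarization: His-tagged BRCT (~35 kDa BRCA1 C-terminus, 250 nM) bound to 100 nM fluorescein-labeled phosphorylated 10-aa BACH1 peptide, pH 7.3 phosphate buffer with DTT and Tween 20. Compounds incubated 12 min at room temperature; inhibition read as lowered polarization.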
# A number is an active result; 0 = inactive; ? = inconclusive; - = no result given; [ ] = another dose, or the depositor's remark. This is a sample that favours compounds with a hit; in the whole collection about 3.3% have one here. Unless noted, calls follow the shape of the dose curve; as a rule, active = well fitted curve in the direction sought with a large enough effect; inconclusive = small, poorly fitted or top-dose-only effect, or another doubt; inactive = no such curve, though single readings can be large; an effect the other way counts as inactive or inconclusive.
SMILES,HEK293 cAMP cs,BRCT inh red,TSHR agonist,TsaE inh,Hsp90 Hop PPI,BRCT inh green
CC(C)(C)c1cc(/C=C(\C#N)C(N)=S)cc(C(C)(C)C)c1O,3.2µM,0,?,0,?,0
COCCNS(=O)(=O)c1ccc(OCC(=O)OC)c(Cl)c1,0,0,20µM,0,0,0
Cc1ccc2ccc3cccc4ccc1c2c34,0,0,?,0,40µM,0
CCOC(=O)c1cnc(-n2nc(C)cc2C)nc1Nc1cccc(C(=O)O)c1,0,0,25µM,0,0,0
Cc1ccc(C)c(Cn2cnc3c(nnn3-c3ccc(F)cc3)c2=O)c1,1µM,0,?,0,0,0
COc1cccc2cc(-c3nnc(SCC(=O)Nc4cc(C(F)(F)F)ccc4Cl)n3N)oc12,25µM,0,?,0,0,0
CCn1c(C(=O)N2CCC(C(=O)NCCCSC3CCCCC3)CC2)cc2sccc21,16µM,0,?,0,0,0
Clc1ccc(CSc2nnc(-c3ccncc3)o2)c(Cl)c1,20µM,0,?,0,0,0
Cc1noc(C)c1CSc1nnc(-c2ccccc2)n1Cc1ccco1,16µM,0,?,0,0,0
CCC[C@@H]1C[C@@]1(CCC)[C@@H](NP(=O)(c1ccccc1)c1ccccc1)c1ccc(C(=O)OC)cc1,13µM,0,?,0,0,0
COc1ccc(/C=C/C(=O)c2ccc(C)s2)cc1,-,0,-,-,-,0
CSc1nc(N)c2ncn([C@H]3O[C@H](COP(=O)(O)OP(=O)(O)O)[C@@H](O)[C@@H]3O)c2n1,0,0,0,50µM,0,0
CCCn1c(SCC(=O)Nc2nnc(CC)s2)nc2c1c(=O)n(C)c(=O)n2C,0,0,0,0,0,0
CO[C@@H]1/C=C\O[C@]2(C)Oc3c(C)c(O)c4c(O)c(cc(O)c4c3C2=O)NC(=O)/C(C)=C\C=C/[C@H](C)[C@@H](O)[C@H](C)[C@H](O)[C@H](C)[C@H](OC(C)=O)[C@@H]1C,0[11.4 µM],0[15.4 µM],0[11.4 µM],0,0[11 µM],0[15.4 µM]
COCCN(CCOC)c1nc(C)nc2c1nc(-c1ccccc1)n2CCN1CCCC1,0,0,?,0,0,0
Cc1ccc(Cl)cc1NC(=O)CC(O)(C(F)(F)F)C(F)(F)F,6.31µM,0,?,0,0,0
N#Cc1ccc2ccn(CC(=O)NC3CCCCCC3)c2c1,3.2µM,0,?,0,0,0
CCOC(=O)c1oc2ccccc2c1CSc1nnnn1-c1ccc(C)cc1,7.9µM,0,?,0,?,0
O=C(Nc1nccs1)c1c(O)c2cccc3c2n(c1=O)CCC3,1.3µM,0,?,0,0,0
Cc1noc(C)c1COC(=O)c1ccccc1NC(=O)Cc1ccccc1,?,0,?,0,0,0
CCNC(=O)C1CC(=O)N(Cc2ccc(F)cc2)C(=Nc2ccc(OC)cc2)S1 (configuration not stated),0,0,0,0,0,0
CCOC(=O)c1sc(NC(=O)CN2CCCC2)c(C(=O)OCC)c1C,0,0,0,0,0,0
COc1ccc(-c2nc3cnc(N4CCOCC4)nc3n(Cc3cccs3)c2=O)cc1,0,0,0,0,0,0
CC1=C(C(=O)OCc2ccccc2)C(C2CC2)NC(=O)N1CCCCCC(=O)O (configuration not stated),20µM,0,?,0,0,0
CCCC(C(=O)NCc1ccco1)N(C(=O)CNS(=O)(=O)c1ccccc1)c1ccccc1OC (configuration not stated),25.1µM,0,?,0,0,0
SMILES,HEK293 cAMP cs,BRCT inh red,TSHR agonist,TsaE inh,Hsp90 Hop PPI,BRCT inh green
COc1cc(OC)c2c(=O)c(-c3ccccc3)coc2c1,-,0,-,-,-,0
CCOc1ccc2nc(-c3ccccc3)[nH]c2c1,15.8µM,0,?,0,0,0
CC(=O)Nc1ccc(S(=O)(=O)NCCc2cc3c(C)ccc(C)c3[nH]c2=O)cc1,25µM,0,?,0,0,0
O=C(NC1CCN(Cc2ccccc2)C1)c1ccc(Cc2nc3ccccc3[nH]2)cc1 (configuration not stated),0,0,0,-,-,0
COc1ccc(-c2noc(CN(C(=O)c3ccc(OC(C)=O)cc3)C(C)C)n2)cc1OC,0,0,25.1µM,0,0,0
CCC(C)(c1ccc(C(=O)OC)s1)c1ccc(C(=O)OC)s1,20µM,0,?,0,?,0
CCOC(=O)c1cnc(SCC(=O)c2ccccc2)nc1N,0,0,0,0,0,0
Cc1ccc(-n2ncc3c(NCCCn4ccnc4)ncnc32)c(C)c1,1.6µM,0,?,0,0,0
CCN1CCCC1CNC(=O)c1ccc(-n2c(=O)c(=O)[nH]c3ccccc32)cc1 (configuration not stated),?,0,?,-,-,0
OCC1OC(c2ccc3c(c2)OCO3)C=CC1Oc1ccc(C2CCCC2)cc1 (configuration not stated),0[11.4 µM],0[15.4 µM],0[11.4 µM],-,-,0[15.4 µM]
CCCn1c(SCC(=O)Nc2nc3c(s2)CCCC3)nc2c1c(=O)n(C)c(=O)n2C,16µM,0,?,0,0,0
c1ccc(-c2cc3c(-n4cccc4)ncnc3o2)cc1,20µM,0,?,0,0,0
CC(C)C(=O)NCCn1ccc2ccccc21,0,0,0,0,0,0
COc1ccccc1NS(=O)(=O)c1cc(C(=O)O)ccc1F,0,0,0,-,-,0
CCc1cc(C(=O)OC)c(N2C(=O)C3C4C=CC(C4)C3C2=O)s1 (configuration not stated),0,0,7.94µM,0,0,0
COc1cccc(Nc2ncc3nc(-c4ccccc4)c(=O)n(Cc4cccs4)c3n2)c1,0,0,0,0,0,0
Cc1noc(C)c1-c1ccc2ncnc(N3CCOCC3)c2c1,0,0,0,0,0,0
CC(=O)[C@@]1(O)CC[C@@H]2[C@@H]3CCC4=CC(=O)CC[C@@]4(C)[C@H]3CC[C@]21C,0,0,0,0,0,0
Cc1nn(-c2ccccc2)c(Cl)c1C1C(C#N)=C(N)OC2=C1C(=O)CCC2 (configuration not stated),0,0,0,0,0,0
COc1ccc(NC(=O)CSc2nnc(Cc3cccn3C)n2CCc2ccccc2)c(OC)c1,?,0,?,0,0,0
C=CCn1c(-c2cccs2)nc2ccccc21,0,0,-,0,0,0
